Experimental data: the supplement of paper PMC11732987, “Enantioselective OTUD7B fragment discovery through chemoproteomics screening and high-throughput optimisation” (Communications Chemistry, 2025)

Assays:
Assay in all cases: log2 ratio of Biotin-Ahx-Ub-VS probe labelling (fragment/DMSO); higher = less target engagement (more negative = stronger competition), active = hit call of the paper (q ≤ 0.05, log2 ratio ≤ -1)
Conditions in all cases: compound concentration: 200 uM; treatment time: 3 h
[1] = target: T1, USP19 (UniProt O94966)
T1 sequence (whole entry): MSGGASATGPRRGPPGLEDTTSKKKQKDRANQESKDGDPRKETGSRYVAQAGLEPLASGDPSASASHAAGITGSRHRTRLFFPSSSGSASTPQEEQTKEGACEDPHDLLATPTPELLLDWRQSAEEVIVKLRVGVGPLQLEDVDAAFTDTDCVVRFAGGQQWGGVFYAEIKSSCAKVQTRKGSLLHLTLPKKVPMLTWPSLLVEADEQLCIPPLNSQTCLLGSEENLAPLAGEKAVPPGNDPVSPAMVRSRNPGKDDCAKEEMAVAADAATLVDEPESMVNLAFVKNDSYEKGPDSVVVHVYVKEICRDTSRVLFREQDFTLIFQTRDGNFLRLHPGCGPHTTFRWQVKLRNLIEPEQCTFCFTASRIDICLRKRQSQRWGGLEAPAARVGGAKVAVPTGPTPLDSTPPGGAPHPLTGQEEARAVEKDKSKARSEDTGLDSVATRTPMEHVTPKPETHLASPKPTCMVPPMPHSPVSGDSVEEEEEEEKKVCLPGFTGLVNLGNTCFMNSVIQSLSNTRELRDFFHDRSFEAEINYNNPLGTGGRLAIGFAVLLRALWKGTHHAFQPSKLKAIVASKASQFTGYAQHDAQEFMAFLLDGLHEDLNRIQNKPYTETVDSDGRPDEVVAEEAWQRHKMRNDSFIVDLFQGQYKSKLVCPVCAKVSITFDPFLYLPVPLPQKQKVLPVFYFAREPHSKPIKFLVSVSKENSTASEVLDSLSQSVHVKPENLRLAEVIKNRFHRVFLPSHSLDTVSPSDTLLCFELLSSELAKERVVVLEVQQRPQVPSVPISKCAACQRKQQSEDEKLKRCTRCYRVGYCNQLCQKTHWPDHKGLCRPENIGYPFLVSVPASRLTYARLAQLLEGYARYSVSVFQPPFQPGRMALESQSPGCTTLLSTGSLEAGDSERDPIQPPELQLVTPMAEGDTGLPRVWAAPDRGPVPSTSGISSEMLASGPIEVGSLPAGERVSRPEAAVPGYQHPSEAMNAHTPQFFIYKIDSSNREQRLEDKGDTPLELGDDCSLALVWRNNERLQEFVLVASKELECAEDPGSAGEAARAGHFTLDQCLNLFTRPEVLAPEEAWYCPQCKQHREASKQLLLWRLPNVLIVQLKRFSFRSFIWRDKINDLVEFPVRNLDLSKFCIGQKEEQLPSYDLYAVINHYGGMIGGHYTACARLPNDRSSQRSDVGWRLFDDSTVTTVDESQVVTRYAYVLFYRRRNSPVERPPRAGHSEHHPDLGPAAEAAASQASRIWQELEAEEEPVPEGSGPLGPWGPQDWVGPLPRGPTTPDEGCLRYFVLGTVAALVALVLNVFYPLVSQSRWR
Outline: (§1)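 The table lists average log2 ratios of fragment over vehicle, from an unpaired t-test on global-median-normalised Spectronaut label-free quantities. Proteins with ≥2 unique peptides were used. Samples were HEK293T lysate (495 µg) treated in triplicate with fragment at 200 µM or vehicle for 3 h, then with Biotin-Ahx-Ub-VS (0.5 µM final) for 1 h, with labelled DUBs NeutrAvidin-enriched and run by diaPASEF LC-MS/MS.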

[2] = target: T2, USP22 (UniProt Q9UPT9)
T2 sequence (whole entry): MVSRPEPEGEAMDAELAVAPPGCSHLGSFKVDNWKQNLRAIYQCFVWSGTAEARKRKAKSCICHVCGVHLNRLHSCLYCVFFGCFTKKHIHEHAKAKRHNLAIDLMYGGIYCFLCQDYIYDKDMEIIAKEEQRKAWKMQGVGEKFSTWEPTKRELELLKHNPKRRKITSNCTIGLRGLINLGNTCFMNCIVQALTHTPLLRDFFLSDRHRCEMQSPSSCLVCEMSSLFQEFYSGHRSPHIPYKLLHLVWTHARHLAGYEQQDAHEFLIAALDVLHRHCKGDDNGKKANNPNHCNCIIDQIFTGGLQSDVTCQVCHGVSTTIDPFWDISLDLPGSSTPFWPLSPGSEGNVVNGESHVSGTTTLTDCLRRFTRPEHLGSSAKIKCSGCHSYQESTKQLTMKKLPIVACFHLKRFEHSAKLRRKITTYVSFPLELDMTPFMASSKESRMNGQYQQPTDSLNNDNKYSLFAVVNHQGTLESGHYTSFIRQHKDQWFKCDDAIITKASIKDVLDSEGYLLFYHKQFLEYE
Outline: as §1

[3] = target: USP24 (UniProt Q9UPU5)
Sequence of USP24 (Q9UPU5 whole entry): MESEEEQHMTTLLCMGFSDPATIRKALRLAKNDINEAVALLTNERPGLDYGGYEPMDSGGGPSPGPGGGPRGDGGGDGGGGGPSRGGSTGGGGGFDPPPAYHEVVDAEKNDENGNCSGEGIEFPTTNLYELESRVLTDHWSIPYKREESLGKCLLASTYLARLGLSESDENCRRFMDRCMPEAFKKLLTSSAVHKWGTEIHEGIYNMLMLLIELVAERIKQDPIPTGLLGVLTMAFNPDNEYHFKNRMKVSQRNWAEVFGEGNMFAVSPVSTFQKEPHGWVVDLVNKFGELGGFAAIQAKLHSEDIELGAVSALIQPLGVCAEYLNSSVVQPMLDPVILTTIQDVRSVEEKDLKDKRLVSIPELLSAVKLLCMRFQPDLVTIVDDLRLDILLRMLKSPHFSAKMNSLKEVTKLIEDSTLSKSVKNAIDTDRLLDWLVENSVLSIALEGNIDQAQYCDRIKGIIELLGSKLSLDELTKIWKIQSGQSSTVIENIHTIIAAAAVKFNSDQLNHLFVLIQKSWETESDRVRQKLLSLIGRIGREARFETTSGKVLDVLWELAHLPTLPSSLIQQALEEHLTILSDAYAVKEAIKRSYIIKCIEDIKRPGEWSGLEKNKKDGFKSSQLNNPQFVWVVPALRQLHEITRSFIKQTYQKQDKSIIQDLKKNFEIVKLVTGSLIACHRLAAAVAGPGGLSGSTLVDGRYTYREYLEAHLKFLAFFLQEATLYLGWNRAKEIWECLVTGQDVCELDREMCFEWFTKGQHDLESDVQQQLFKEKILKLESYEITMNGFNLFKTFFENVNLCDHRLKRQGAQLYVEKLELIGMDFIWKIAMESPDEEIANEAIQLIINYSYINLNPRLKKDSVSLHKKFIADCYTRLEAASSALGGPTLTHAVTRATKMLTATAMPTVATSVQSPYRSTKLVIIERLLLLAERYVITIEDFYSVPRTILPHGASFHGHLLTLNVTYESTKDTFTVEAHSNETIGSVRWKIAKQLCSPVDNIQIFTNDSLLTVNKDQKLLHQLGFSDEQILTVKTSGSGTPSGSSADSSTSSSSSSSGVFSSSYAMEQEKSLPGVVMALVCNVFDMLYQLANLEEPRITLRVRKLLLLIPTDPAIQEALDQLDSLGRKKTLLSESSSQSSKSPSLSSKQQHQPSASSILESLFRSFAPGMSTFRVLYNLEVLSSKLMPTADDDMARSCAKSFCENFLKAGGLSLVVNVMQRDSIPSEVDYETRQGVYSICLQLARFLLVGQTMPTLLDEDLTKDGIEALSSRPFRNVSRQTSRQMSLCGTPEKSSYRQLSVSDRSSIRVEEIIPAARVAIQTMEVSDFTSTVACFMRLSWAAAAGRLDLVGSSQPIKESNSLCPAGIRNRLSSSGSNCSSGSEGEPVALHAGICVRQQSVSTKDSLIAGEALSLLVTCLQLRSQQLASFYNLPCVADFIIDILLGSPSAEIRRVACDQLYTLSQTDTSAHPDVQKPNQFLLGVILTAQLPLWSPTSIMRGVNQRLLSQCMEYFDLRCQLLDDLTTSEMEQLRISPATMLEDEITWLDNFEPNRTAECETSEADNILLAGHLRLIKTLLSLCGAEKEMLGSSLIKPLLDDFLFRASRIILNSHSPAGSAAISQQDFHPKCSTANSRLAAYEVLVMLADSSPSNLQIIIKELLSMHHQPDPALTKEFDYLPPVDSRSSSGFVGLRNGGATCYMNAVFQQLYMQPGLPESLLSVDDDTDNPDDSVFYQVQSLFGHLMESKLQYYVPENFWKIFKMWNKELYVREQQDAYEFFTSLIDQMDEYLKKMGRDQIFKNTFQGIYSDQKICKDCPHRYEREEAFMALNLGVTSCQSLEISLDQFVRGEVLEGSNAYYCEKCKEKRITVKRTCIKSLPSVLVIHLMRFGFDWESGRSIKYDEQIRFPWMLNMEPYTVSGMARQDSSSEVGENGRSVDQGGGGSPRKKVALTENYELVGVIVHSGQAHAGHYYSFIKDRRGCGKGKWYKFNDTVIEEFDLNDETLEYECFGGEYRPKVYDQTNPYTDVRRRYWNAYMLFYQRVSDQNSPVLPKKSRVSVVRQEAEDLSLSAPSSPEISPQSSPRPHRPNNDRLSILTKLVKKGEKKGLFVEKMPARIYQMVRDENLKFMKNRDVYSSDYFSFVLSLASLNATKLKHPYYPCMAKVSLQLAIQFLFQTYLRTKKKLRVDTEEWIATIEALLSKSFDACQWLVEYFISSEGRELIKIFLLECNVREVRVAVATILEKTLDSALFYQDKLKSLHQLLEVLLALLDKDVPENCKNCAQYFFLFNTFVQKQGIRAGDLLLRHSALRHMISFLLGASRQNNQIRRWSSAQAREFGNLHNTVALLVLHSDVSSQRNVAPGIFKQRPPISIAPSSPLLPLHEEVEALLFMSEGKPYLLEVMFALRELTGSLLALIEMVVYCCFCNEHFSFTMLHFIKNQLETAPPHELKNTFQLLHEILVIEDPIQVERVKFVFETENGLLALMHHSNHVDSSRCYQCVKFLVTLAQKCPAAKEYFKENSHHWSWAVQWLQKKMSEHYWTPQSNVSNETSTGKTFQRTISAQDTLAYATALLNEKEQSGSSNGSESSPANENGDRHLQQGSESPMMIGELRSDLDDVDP
Outline: as §1

[4] = target: T3, USP25 (UniProt Q9UHP3)
T3 sequence (whole entry): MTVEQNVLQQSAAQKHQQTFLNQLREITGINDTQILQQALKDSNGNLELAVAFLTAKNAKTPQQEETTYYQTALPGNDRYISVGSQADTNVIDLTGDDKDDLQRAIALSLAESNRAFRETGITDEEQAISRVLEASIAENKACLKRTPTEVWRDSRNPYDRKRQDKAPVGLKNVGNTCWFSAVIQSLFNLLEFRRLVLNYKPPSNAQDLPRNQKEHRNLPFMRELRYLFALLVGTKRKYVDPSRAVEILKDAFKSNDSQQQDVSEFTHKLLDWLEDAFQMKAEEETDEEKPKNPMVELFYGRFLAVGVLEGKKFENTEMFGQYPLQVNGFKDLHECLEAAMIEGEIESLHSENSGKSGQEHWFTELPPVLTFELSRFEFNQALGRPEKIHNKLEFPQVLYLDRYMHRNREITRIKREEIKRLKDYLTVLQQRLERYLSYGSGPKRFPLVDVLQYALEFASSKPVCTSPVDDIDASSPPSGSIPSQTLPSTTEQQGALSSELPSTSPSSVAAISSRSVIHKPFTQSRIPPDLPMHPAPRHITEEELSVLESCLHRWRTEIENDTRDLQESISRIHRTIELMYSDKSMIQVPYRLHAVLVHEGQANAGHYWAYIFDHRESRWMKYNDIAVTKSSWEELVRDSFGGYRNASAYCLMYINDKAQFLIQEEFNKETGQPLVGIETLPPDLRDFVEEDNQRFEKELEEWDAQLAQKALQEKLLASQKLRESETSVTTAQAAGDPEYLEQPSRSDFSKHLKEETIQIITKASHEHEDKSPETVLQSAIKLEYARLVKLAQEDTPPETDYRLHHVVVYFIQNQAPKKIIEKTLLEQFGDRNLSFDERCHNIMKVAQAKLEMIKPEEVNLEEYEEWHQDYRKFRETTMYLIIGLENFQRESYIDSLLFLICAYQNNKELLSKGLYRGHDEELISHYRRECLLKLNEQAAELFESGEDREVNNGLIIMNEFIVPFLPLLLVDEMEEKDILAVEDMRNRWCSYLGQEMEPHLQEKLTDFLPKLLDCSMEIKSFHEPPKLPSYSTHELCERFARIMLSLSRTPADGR
Outline: as §1

[5] = target: T4, USP28 (UniProt Q96RU2)
T4 sequence (whole entry): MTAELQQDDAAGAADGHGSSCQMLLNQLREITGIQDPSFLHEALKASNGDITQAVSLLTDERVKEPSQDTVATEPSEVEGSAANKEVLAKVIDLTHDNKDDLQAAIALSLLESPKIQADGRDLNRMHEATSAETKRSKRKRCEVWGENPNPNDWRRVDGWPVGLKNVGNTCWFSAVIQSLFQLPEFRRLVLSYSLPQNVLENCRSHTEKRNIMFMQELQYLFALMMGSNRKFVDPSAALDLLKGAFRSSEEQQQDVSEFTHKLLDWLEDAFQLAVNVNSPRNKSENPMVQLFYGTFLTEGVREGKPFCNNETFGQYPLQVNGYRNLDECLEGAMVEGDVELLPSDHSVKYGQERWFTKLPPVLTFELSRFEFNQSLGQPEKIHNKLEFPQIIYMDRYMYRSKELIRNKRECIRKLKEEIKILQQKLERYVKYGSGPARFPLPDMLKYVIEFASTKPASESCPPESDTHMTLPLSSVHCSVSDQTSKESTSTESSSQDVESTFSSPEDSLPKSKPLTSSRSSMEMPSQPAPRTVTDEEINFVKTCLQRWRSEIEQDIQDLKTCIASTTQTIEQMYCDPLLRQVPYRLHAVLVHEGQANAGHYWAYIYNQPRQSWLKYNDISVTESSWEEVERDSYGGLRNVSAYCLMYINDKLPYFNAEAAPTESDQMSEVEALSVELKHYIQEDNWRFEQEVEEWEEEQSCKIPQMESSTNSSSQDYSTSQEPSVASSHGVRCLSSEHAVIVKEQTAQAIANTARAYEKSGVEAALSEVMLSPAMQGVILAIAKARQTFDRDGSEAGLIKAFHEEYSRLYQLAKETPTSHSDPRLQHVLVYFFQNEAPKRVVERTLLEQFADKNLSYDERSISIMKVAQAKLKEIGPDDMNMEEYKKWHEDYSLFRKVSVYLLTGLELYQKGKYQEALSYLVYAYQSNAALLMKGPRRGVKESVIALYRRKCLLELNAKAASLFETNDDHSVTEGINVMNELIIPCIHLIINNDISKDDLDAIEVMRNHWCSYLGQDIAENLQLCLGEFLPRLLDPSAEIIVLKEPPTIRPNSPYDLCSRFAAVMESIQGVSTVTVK
Outline: as §1

Measured: log2 ratio of Biotin-Ahx-Ub-VS probe labelling

CC(c1ccccc1)N(C)C(=O)CCl (stereo not given)
inactive: [1] -0.444 | [2] 0.102 | [3] -0.45 | [4] -0.472 | [5] -0.526
